From PubChem BioAssay (NCI) come the findings set out here.

Test systems include SR leukemia; RPMI-8226 leukemia; OVCAR-8 ovarian; OVCAR-5 ovarian; OVCAR-4 ovarian; SK-OV-3 ovarian; IGROV1 ovarian; OVCAR-3 ovarian; HS 578T breast; NCI/ADR-RES ovarian; T-47D breast; MDA-MB-435 melanoma; SW-620 colon; MCF7 breast; HCT-116 colon; HCC-2998 colon; KM12 colon; BT-549 breast.
Assay in all cases: NCI-60 one-dose screen, 48 h (100 = growth as untreated, 0 = no growth, -100 = all killed)
Settings in all cases: 10 µM unless noted

This is part of a sample that, as a whole, favours compounds with a hit. Of some 83,000 tested, about 20% had one in any assay.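 Step 1: grow cells in 96-well plates. Step 2: add test compound at a single concentration. Step 3: incubate 48 h. Step 4: record percent growth.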 Values without a mark were called inactive. Active and inactive are the calls of the source. How the source made its calls: active means growth percent below 10; inactive means the rest.

Consider `COc1cc(-c2nn(C(C)(C)C)cc2-c2ccnc(NCCCNS(=O)(=O)c3ccc(Cl)cc3)n2)ccc1Cl`, for which the growth in the test on SR leukemia was 37.7%; in the test on RPMI-8226 leukemia, 66.1%; in the test on OVCAR-8 ovarian, 73.3%; with OVCAR-5 ovarian, 79.5%; in the test with OVCAR-4 ovarian, 39.2%; in the test with SK-OV-3 ovarian, 93.9%. Also, the growth is 50.8% with IGROV1 ovarian; 73.5% in the test on OVCAR-3 ovarian; 70.5% in the test on HS 578T breast; 67% with NCI/ADR-RES ovarian; 64.2% in the test on T-47D breast; 72.2% in the test with MDA-MB-435 melanoma. Also, the growth with SW-620 colon was 91.1%; in the test on MCF7 breast it was 52.2%; with HCT-116 colon it was 39%; with HCC-2998 colon, 108%; in the test with KM12 colon, 68.8%.

With `COc1cc(-c2nn(C(C)(C)C)cc2-c2ccnc(NCCCNS(=O)(=O)c3cccc(F)c3)n2)ccc1Cl`, the growth in the test on SR leukemia is 50.6%; with RPMI-8226 leukemia, 51.8%; in the test with OVCAR-8 ovarian it was 89.3%; in the test with OVCAR-5 ovarian it was 80.5%; in the test on OVCAR-4 ovarian it was 45.8%; in the test with SK-OV-3 ovarian it was 102%. The growth is 48.9% with IGROV1 ovarian; 85% in the test with OVCAR-3 ovarian; 80.3% with HS 578T breast; 74.5% with NCI/ADR-RES ovarian; 69.5% in the test on T-47D breast; 77.9% with MDA-MB-435 melanoma. In addition, the growth was 71.3% with MCF7 breast, 52.4% in the test on HCT-116 colon, 103% with HCC-2998 colon and 80.3% with KM12 colon.

Take `CC1(C)[C@@H](O)CC[C@]2(C)[C@H]3CC[C@@H]4[C@H]5[C@H](C(=O)/C=C\c6ccc([N+](=O)[O-])cc6)CC[C@]5(O)CC[C@@]4(C)[C@]3(C)CC[C@@H]12`: the growth in the test on SR leukemia was 1.04% (active); with RPMI-8226 leukemia, 11.7%; in the test with OVCAR-8 ovarian, 76.8%; in the test with OVCAR-5 ovarian, 92%; with OVCAR-4 ovarian it was 41.1%; in the test with SK-OV-3 ovarian, 107%. For the same molecule, the growth is 56.6% with IGROV1 ovarian; 43.2% in the test on OVCAR-3 ovarian; 59.9% in the test with HS 578T breast; 64% with NCI/ADR-RES ovarian; 57.7% with T-47D breast; 36.1% in the test on MDA-MB-435 melanoma. Also, the growth in the test on SW-620 colon was 30.2%; in the test on MCF7 breast, 38.7%; in the test on HCT-116 colon it was 4.14% (active); in the test with HCC-2998 colon it was 77.2%; in the test with KM12 colon, 53.3%.

For the molecule `CCOP(=O)(OCC)OC[C@]12CCC(C)(C)C=C1[C@H]1CC[C@@H]3[C@@]4(C)CC[C@H](OP(=O)(OCC)OCC)C(C)(C)[C@@H]4CC[C@@]3(C)[C@]1(C)CC2`, the growth in the test with SR leukemia was -27.4% (active); in the test with RPMI-8226 leukemia, -43% (active); with OVCAR-8 ovarian, -27.3% (active); with OVCAR-5 ovarian, -26.8% (active); in the test with OVCAR-4 ovarian, -1.21% (active); in the test with SK-OV-3 ovarian, -2.62% (active). The growth is -20% (active) in the test with IGROV1 ovarian; -85.5% (active) with OVCAR-3 ovarian; -13.5% (active) in the test with HS 578T breast; 0.702% (active) in the test with NCI/ADR-RES ovarian; 13.5% with T-47D breast; -20.2% (active) with BT-549 breast. Besides, the growth in the test on MDA-MB-435 melanoma is -38.4% (active); with HCT-116 colon it was -59.8% (active); with HCC-2998 colon, -50.9% (active); in the test with KM12 colon, 3.6% (active).

`CNC(=O)c1cc(-c2ccc(NC(=S)Nc3cc(C(F)(F)F)cc(C(F)(F)F)c3)cc2)nc2cccnc12`: the growth in the test with SR leukemia is 71.8%; in the test with RPMI-8226 leukemia, 93.7%; in the test with OVCAR-8 ovarian it was 100%; with OVCAR-5 ovarian, 102%; with OVCAR-4 ovarian, 75.3%; in the test on SK-OV-3 ovarian it was 102%. In addition, the growth was 75.9% in the test with IGROV1 ovarian; 106% with OVCAR-3 ovarian; 93.9% in the test on HS 578T breast; 105% in the test with NCI/ADR-RES ovarian; 85.1% in the test on T-47D breast; 94.9% in the test on MDA-MB-435 melanoma. For the same molecule, the growth in the test with SW-620 colon is 98.1%; in the test on MCF7 breast it was 59.6%; in the test with HCT-116 colon it was 99%; in the test with HCC-2998 colon, 122%; in the test with KM12 colon, 98.6%.

`Nc1nc(Nc2ccccc2SSc2ccccc2Nc2nc(N)nc(-c3ccccc3)n2)nc(-c2ccccc2)n1`: the growth was -47% (active) with SR leukemia; 11.2% in the test on RPMI-8226 leukemia; 73.9% with OVCAR-8 ovarian; 107% in the test on OVCAR-5 ovarian; 63% in the test with OVCAR-4 ovarian; 130% with SK-OV-3 ovarian. Also, the growth in the test with IGROV1 ovarian was 52.2%; in the test on OVCAR-3 ovarian, 90.3%; in the test on HS 578T breast, 84.3%; in the test with NCI/ADR-RES ovarian, 14.9%; in the test with T-47D breast, 74.7%; with MDA-MB-435 melanoma it was 90.6%. Further, the growth is 70.5% with SW-620 colon; 68.3% with MCF7 breast; 61.3% in the test with HCT-116 colon; 110% with HCC-2998 colon; 22.1% in the test with KM12 colon.

As for `CC(C)(O)c1cncc(-c2ccc3ncnc(NCc4ccccc4)c3c2)c1`, the growth with SR leukemia is 92.2%; with RPMI-8226 leukemia, 84.6%; in the test on OVCAR-8 ovarian it was 102%; with OVCAR-5 ovarian, 62.5%; in the test on OVCAR-4 ovarian it was 77.3%; in the test with SK-OV-3 ovarian, 110%. Also, the growth is 34.2% in the test with IGROV1 ovarian; 83.8% in the test with OVCAR-3 ovarian; 73.2% in the test on HS 578T breast; 103% in the test on NCI/ADR-RES ovarian; 64.2% in the test with T-47D breast; 92.3% with MDA-MB-435 melanoma. In addition, the growth with SW-620 colon is 98.9%; with MCF7 breast, 58.5%; in the test with HCT-116 colon, 97.8%; in the test with HCC-2998 colon it was 92.8%; in the test with KM12 colon it was 101%.

`Cc1cccc2c3c(sc12)C(c1ccc(F)cc1)C(C#N)=C(/N=C/c1ccc(Cl)cc1)O3` (centres undefined): the growth in the test on SR leukemia was 10.5%; with RPMI-8226 leukemia it was 19.7%; in the test with OVCAR-8 ovarian, -3.92% (active); with OVCAR-5 ovarian, 23.5%; in the test on OVCAR-4 ovarian it was 70%; in the test with SK-OV-3 ovarian it was 34.8%. In addition, the growth with IGROV1 ovarian was 22.5%; in the test with HS 578T breast it was 1.34% (active); in the test on NCI/ADR-RES ovarian, 2.96% (active); with T-47D breast, 56.7%; in the test with BT-549 breast it was -26.5% (active); with MDA-MB-435 melanoma, -12.4% (active). Also, the growth with SW-620 colon was 19.6%; in the test on MCF7 breast, 14.1%; in the test on HCT-116 colon, 2.26% (active); in the test on HCC-2998 colon, 5.44% (active); in the test with KM12 colon it was 15.7%.
